From the supplement of paper PMC6555819

Assays:
Assay in all cases: PBM binding z-score (relative to random genomic background probes); higher = stronger binding; sequences stand for … in GC…GCGATTGACAGCGTAGAATGAAGG
[1] = test system: FXR:RXRa (NR concentration 270 nM, RXRa partner concentration 90 nM)
Outline: (§1)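 Ligand-free nuclear receptor dimers were applied to custom Agilent 4×180K protein-binding microarrays whose double-stranded probes carried direct-repeat seeds, single-nucleotide variants, half-site ablations and random human genomic background sequences in 34-nt variable regions. Incubation lasted 1 h. Binding z-scores were computed against the random background probes from regression-normalized fluorescence.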

[2] = test system: LXRa:RXRa (NR concentration 270 nM, RXRa partner concentration 90 nM)
Outline: as §1

[3] = test system: LXRa homodimer (NR concentration 270 nM)
Outline: as §1

[4] = test system: LXRb:RXRa (NR concentration 270 nM, RXRa partner concentration 90 nM)
Outline: as §1

[5] = test system: LXRb homodimer (NR concentration 270 nM)
Outline: as §1

[6] = test system: PPARa:RXRa (NR concentration 270 nM, RXRa partner concentration 90 nM)
Outline: as §1

[7] = test system: PPARg:RXRa (NR concentration 180 nM, RXRa partner concentration 90 nM)
Outline: as §1

[8] = test system: PPARg:RXRa 270nM:90nM, anti-RXR (NR concentration 270 nM, RXRa partner concentration 90 nM)
Outline: as §1

[9] = test system: PPARg:RXRa 30nM:10nM, anti-RXR (NR concentration 30 nM, RXRa partner concentration 10 nM)
Outline: as §1

[10] = test system: PPARg:RXRa 90nM:30nM, anti-RXR (NR concentration 90 nM, RXRa partner concentration 30 nM)
Outline: as §1

| Sequence | PBM binding z-score [1] | PBM binding z-score [2] | PBM binding z-score [3] | PBM binding z-score [4] | PBM binding z-score [5] | PBM binding z-score [6] | PBM binding z-score [7] | PBM binding z-score [8] | PBM binding z-score [9] | PBM binding z-score [10] |
| --- | --- | --- | --- | --- | --- | --- | --- | --- | --- | --- |
| GCTGCTAGGTCAGGTAGGTCAGCTAACGGGTACG | 2.1 | 1.72 | 0.0186 | 1.43 | -0.161 | 2.41 | 1.45 | 2.19 | -0.0602 | 1 |
| CGAAGTAGGTCAGAACAGGACAGTGAAGGATGAT | 1.72 | 1.2 | -0.0962 | 0.449 | 0.019 | 3.32 | 5.69 | 4.81 | 2.22 | 4.14 |
| ATCGAAAGGTCGTGAGCTGAGTATACAGAAAGGC | 4.79 | 3.91 | 0.0249 | 3.03 | 0.117 | 4.86 | 3.35 | 4 | 1.23 | 2.6 |
| CCGAGTAGGTTATGGGGCATTCATGCAACGGTGA | 0.225 | 0.548 | -0.0106 | 0.797 | -0.214 | 2.26 | 3.65 | 4.6 | 3.02 | 4.44 |
| CCTTACGGGTCACTCCAGGTTATAGGATCGGAGT | 4.94 | 7.84 | 1.93 | 5.04 | -0.0329 | 4.39 | 3.38 | 3.76 | 1.12 | 2.6 |
| CAAACTAGGTCAAGAGCTCAAAGTCCGCTTCCCG | 3.7 | 2.48 | 0.129 | 1.63 | 0.0048 | 4.61 | 7.37 | 6.8 | 4.34 | 6.56 |
| CCTATTAGTTGACCATAAGGGCAACGGAAGCTCG | 0.826 | 0.337 | 0.454 | 0.234 | 0.609 | 0.552 | 0.455 | 0.511 | 0.321 | 0.476 |
| CCAGACAGGTGAAAGGTGACTCAGTCTGGTACGC | 1.34 | 1.27 | -0.086 | 1.33 | -0.308 | 4.15 | 6.88 | 6.76 | 5.26 | 7.19 |
| CCTTACGGGTCACTAACAGGTTATAGCATTTGGA | 4.73 | 4.24 | 0.54 | 3.4 | 0.319 | 4.89 | 3.61 | 3.78 | 1.37 | 2.83 |
| CCTATAAGTTGACCATAAGGGCAACCGAAGCTCG | 1.36 | 0.588 | 0.467 | 0.379 | 0.387 | 0.93 | 0.632 | 0.292 | 0.0132 | -0.0263 |
| TATACAGGCTCAAAGGCCAGAGTACGAATGTCGA | -0.0411 | 0.0342 | -0.184 | -0.265 | -0.0867 | 0.221 | 1.03 | 1.75 | 0.77 | 1.4 |
| TGTTGTAGATCAGCAGGTTAAGAAAGCTGGCCAA | -0.297 | -0.297 | -0.591 | -0.397 | -0.822 | -0.205 | -0.588 | 0.116 | -0.287 | -0.0252 |
| TATACAGGGACAAAGGCCAGAGTACGAATGTCGA | 0.545 | 0.102 | 0.279 | -0.249 | 0.97 | 1.19 | 2.9 | 3.98 | 2.12 | 3.3 |
| GGAACGAGGGCATGCGAGTTGATAGCATGGCGAT | 0.758 | 0.468 | -0.615 | -0.143 | -1.37 | 1.35 | 0.979 | 0.516 | -0.248 | 0.117 |
| GCGACTGGGGCATCAGCAGGTTACCATCACTTAA | -0.298 | -0.121 | -0.321 | 0.504 | -0.992 | 0.811 | 0.679 | 0.547 | -0.615 | -0.341 |
| TCATATAGGTAAATGCTAGGTGAGAGTCCGATCT | -0.733 | 0.512 | -0.251 | 0.0109 | -0.13 | 1.05 | 0.622 | 1.86 | 3.39 | 2.64 |
| AGTCAAAGCTCACTAGGTAACGTAAGATTCAGCT | -0.693 | -0.67 | -0.464 | -0.615 | -0.437 | 0.637 | 0.855 | 0.165 | 0.0714 | -0.118 |
| TTACCAAGGTGAAGGACGTTGATCCCTCTGTAGA | 0.74 | 0.584 | -0.361 | 0.414 | -0.656 | 1.21 | 0.633 | 1.19 | 0.789 | 1.17 |
| TCGAGTAGGTTATGGGCATTCAGAATGGCGTCGA | -0.455 | 0.186 | -0.538 | -0.2 | -1.18 | 0.825 | 0.399 | 1.47 | 0.906 | 1.13 |
| GATACAGGGTCAGCTAGAGGCGAGAGTATGGAAA | 4.63 | 2.33 | -0.47 | 2.27 | -0.792 | 4.46 | 3.77 | 3.24 | 1.08 | 1.87 |
| ATACCATGGTGATCGTGAGGTCGTTGATACTAAC | 0.952 | 0.604 | 0.284 | 1.08 | -0.16 | 0.884 | 0.301 | -0.0472 | 0.115 | 0.0761 |
| CGTACAAGGTCATAGGAGGTCAGTGAAGACAGAT | 7.48 | 7.5 | 5.3 | 6.46 | 1.33 | 6.18 | 6.47 | 6.66 | 3.17 | 5.29 |
| CGAACTAGCTCAGAACAGGACAGTGAAGGATGAT | -0.682 | -0.642 | -0.0403 | -0.877 | -0.565 | -0.547 | 0.544 | -0.694 | -0.189 | -0.609 |
| ATCTCTAGGTAAAAGTTCAGTAAATCCCGAGGAT | 0.994 | 1.49 | 1.5 | 1.29 | 1.31 | 4.43 | 7.76 | 7.37 | 6.62 | 8.13 |
